# Experiments:
# Assay in all cases: DAPPL (digital affinity profiling via proximity ligation, sequencing); 10 mM Tris-HCl pH 7.5, 50 mM NaCl, 1 mM DTT, 4% glycerol, room temperature, 30 min; GST-TFs on glutathione beads, 16-mer random dsDNA library, 0.1% formaldehyde crosslink after washing; high values mean tight binding
# [1] = target: T1, FEV (Homo sapiens, UniProt Q99581 1-238); settings: protein: recombinant; tags: N-terminal GST; dsDNA, one strand shown
# T1 sequence: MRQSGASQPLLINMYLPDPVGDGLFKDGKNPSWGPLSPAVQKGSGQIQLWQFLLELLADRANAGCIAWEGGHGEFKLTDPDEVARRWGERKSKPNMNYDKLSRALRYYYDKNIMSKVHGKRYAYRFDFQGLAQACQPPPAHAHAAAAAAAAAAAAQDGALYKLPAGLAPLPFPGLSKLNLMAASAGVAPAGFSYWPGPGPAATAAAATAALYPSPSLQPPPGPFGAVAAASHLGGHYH
# In short: (§1)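 A tag-only sample was pooled with DNA-barcoded human transcription factors that had been expressed in yeast as GST fusions and captured on glutathione beads. The pools were incubated for 30 min at room temperature with 200 nmole of a random double-stranded 16-mer DNA library in Tris/NaCl/DTT/glycerol buffer, then washed, crosslinked with 0.1% formaldehyde, proximity-ligated (BsaI/T4 ligase, 1 h, 37 °C), PCR-amplified and sequenced on an Illumina NextSeq500. Binding signal is each hexamer's read frequency for a factor divided by its frequency for the tag-only sample.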
# [2] = target: ETV5 (Homo sapiens, UniProt P41161 1-510); settings: protein: recombinant; tags: N-terminal GST; dsDNA, one strand shown
# In short: as §1
# [3] = target: HSF1 (Homo sapiens, UniProt Q00613 1-529); settings: protein: recombinant; tags: N-terminal GST; chain copies: 3; dsDNA, one strand shown
# In short: as §1
# [4] = target: T2, SPIC (Homo sapiens, UniProt Q8N5J4 1-248); settings: protein: recombinant; tags: N-terminal GST; dsDNA, one strand shown
# T2 sequence: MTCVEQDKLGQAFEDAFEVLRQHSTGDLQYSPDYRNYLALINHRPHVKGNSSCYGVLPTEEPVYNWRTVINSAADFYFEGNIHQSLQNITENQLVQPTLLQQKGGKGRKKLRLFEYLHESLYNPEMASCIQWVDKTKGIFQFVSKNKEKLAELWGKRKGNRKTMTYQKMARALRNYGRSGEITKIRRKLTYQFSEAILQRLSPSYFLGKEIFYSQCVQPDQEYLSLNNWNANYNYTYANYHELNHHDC
# In short: as §1
# [5] = target: ELF4 (Homo sapiens, UniProt Q99607 1-663); settings: protein: recombinant; tags: N-terminal GST; dsDNA, one strand shown
# In short: as §1
# [6] = target: T3, ELK4 (Homo sapiens, UniProt P28324-2 1-405); settings: protein: recombinant; tags: N-terminal GST; dsDNA, one strand shown
# T3 sequence: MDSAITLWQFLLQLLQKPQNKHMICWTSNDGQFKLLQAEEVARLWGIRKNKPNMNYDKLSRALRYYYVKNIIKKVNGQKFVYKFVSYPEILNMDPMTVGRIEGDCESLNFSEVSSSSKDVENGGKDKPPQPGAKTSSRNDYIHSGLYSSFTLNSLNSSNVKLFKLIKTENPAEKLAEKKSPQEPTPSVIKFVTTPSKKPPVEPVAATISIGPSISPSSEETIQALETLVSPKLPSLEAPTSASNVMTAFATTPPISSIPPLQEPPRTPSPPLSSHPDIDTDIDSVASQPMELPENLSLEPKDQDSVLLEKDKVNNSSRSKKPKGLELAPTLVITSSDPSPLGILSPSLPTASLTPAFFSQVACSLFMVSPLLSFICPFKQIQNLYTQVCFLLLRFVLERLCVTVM
# In short: as §1
# [7] = target: T4, ETV2 (Homo sapiens, UniProt O00321 1-342); settings: protein: recombinant; tags: N-terminal GST; dsDNA, one strand shown
# T4 sequence: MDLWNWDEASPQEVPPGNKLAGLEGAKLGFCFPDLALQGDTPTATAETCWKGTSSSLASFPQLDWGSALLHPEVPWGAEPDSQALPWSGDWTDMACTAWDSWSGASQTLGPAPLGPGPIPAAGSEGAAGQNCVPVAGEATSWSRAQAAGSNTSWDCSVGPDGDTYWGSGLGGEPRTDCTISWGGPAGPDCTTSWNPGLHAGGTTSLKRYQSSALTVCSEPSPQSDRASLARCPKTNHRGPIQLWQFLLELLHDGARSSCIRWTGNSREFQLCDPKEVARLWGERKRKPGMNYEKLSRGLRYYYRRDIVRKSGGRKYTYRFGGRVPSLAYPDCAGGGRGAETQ
# In short: as §1
# [8] = target: T5, ELF3 (Homo sapiens, UniProt P78545 1-371); settings: protein: recombinant; tags: N-terminal GST; dsDNA, one strand shown
# T5 sequence: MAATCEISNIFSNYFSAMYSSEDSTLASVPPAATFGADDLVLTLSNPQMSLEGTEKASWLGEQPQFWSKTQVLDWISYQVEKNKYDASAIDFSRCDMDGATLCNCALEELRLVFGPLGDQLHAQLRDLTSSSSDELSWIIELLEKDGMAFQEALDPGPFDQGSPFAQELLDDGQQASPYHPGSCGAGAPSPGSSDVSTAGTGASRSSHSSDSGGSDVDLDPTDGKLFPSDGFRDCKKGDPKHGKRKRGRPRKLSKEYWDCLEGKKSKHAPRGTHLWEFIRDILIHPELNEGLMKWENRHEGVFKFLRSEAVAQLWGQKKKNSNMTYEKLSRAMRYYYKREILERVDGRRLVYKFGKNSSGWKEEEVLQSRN
# In short: as §1
# [9] = target: CRX (Homo sapiens, UniProt O43186 1-299); settings: protein: recombinant; tags: N-terminal GST; dsDNA, one strand shown
# In short: as §1
# [10] = target: ETV1 (Homo sapiens, UniProt P50549 1-477); settings: protein: recombinant; tags: N-terminal GST; dsDNA, one strand shown
# In short: as §1
# ETV1, sequence (P50549 whole entry): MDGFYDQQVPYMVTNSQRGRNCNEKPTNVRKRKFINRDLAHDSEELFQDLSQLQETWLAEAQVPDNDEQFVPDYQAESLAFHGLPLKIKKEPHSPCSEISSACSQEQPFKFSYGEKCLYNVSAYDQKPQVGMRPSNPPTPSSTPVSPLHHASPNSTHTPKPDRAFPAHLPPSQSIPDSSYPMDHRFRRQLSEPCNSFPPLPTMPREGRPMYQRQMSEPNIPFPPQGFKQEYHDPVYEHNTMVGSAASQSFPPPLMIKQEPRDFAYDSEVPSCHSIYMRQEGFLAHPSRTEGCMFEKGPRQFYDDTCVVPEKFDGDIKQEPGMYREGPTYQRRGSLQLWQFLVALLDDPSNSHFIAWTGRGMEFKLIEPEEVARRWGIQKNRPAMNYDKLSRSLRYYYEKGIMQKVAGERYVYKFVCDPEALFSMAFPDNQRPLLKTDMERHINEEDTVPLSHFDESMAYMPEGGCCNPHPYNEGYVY
# ELF4, sequence (Q99607 whole entry): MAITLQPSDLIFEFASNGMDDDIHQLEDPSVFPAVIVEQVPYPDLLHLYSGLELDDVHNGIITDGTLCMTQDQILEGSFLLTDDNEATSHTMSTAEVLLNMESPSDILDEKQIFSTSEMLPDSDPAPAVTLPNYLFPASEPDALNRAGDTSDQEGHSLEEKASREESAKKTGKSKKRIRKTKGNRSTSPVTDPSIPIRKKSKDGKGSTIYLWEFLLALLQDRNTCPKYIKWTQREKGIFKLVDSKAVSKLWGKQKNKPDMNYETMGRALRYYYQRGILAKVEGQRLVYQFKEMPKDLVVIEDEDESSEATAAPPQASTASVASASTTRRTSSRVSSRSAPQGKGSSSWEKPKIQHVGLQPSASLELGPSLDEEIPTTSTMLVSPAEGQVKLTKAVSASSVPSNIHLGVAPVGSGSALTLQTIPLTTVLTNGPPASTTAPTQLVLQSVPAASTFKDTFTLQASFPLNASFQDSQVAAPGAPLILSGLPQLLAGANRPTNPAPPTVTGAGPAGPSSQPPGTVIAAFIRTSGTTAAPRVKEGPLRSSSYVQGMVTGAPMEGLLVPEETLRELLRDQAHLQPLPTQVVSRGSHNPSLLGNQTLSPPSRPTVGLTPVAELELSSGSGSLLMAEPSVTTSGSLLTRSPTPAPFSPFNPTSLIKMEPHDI
# ETV5, sequence (P41161 whole entry): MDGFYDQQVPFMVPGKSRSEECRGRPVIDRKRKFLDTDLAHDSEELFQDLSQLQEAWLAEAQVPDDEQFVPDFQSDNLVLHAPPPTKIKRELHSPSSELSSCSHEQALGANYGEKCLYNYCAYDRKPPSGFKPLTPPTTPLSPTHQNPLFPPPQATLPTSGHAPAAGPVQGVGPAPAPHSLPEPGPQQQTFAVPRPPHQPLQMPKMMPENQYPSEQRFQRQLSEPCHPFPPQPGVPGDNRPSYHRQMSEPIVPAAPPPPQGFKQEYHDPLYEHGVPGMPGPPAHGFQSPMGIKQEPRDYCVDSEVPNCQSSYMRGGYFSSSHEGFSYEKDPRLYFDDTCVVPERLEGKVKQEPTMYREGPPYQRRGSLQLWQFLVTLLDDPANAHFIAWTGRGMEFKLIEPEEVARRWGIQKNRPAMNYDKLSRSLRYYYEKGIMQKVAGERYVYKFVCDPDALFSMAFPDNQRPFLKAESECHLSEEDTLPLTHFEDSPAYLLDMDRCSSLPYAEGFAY
# HSF1, sequence (Q00613 whole entry): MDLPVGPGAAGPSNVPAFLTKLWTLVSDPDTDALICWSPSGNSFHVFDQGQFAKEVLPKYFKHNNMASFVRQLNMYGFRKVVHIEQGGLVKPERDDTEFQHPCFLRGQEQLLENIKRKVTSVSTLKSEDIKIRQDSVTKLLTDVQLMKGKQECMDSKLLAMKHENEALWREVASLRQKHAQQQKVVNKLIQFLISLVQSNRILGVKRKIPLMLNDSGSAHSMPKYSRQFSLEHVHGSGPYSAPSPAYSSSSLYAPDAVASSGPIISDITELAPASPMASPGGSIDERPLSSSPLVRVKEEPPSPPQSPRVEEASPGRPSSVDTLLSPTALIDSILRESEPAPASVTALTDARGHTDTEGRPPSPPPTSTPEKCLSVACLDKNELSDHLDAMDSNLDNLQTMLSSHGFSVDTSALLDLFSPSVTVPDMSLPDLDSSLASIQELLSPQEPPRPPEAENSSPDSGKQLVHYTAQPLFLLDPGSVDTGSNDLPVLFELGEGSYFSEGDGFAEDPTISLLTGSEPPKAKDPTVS
# CRX, sequence (O43186 whole entry): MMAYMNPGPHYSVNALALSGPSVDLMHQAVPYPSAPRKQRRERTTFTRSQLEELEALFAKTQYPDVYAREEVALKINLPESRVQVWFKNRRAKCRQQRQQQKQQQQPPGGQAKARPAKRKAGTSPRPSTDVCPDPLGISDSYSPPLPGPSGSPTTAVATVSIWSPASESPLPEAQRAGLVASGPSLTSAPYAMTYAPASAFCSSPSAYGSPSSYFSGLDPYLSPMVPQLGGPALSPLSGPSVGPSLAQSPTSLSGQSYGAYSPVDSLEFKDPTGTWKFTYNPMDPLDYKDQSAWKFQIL
sequence,measurement,setting,value
ATCATC,binding signal,[1],"1.11 fold enrichment (6-mer frequency, TF over GST control)"
same,binding signal,[2],"1.1 fold enrichment (6-mer frequency, TF over GST control)"
same,binding signal,[3],"1.4 fold enrichment (6-mer frequency, TF over GST control)"
same,binding signal,[4],"1.24 fold enrichment (6-mer frequency, TF over GST control)"
same,binding signal,[5],"1.17 fold enrichment (6-mer frequency, TF over GST control)"
same,binding signal,[6],"1.31 fold enrichment (6-mer frequency, TF over GST control)"
same,binding signal,[7],"1.21 fold enrichment (6-mer frequency, TF over GST control)"
same,binding signal,[8],"1.26 fold enrichment (6-mer frequency, TF over GST control)"
same,binding signal,[9],"1.56 fold enrichment (6-mer frequency, TF over GST control)"
same,binding signal,[10],"1.12 fold enrichment (6-mer frequency, TF over GST control)"
